Holding throughout (set-up): scale not given: direction of the effect not stated beside the values
The target in test [1] is Protein translocase subunit SecA (Escherichia coli (strain K12)) (UniProt P10408). The experiment in a line: Assay to Identify E. coli SecA ATPase Inhibitors. In kind it is functional. Conditions: 30 µM.
Test [2] addresses T1, Ubiquitin-activating enzyme e1, putative (Leishmania donovani (strain BPK282A1)) (UniProt E9BSI1).
T1 sequence (whole entry): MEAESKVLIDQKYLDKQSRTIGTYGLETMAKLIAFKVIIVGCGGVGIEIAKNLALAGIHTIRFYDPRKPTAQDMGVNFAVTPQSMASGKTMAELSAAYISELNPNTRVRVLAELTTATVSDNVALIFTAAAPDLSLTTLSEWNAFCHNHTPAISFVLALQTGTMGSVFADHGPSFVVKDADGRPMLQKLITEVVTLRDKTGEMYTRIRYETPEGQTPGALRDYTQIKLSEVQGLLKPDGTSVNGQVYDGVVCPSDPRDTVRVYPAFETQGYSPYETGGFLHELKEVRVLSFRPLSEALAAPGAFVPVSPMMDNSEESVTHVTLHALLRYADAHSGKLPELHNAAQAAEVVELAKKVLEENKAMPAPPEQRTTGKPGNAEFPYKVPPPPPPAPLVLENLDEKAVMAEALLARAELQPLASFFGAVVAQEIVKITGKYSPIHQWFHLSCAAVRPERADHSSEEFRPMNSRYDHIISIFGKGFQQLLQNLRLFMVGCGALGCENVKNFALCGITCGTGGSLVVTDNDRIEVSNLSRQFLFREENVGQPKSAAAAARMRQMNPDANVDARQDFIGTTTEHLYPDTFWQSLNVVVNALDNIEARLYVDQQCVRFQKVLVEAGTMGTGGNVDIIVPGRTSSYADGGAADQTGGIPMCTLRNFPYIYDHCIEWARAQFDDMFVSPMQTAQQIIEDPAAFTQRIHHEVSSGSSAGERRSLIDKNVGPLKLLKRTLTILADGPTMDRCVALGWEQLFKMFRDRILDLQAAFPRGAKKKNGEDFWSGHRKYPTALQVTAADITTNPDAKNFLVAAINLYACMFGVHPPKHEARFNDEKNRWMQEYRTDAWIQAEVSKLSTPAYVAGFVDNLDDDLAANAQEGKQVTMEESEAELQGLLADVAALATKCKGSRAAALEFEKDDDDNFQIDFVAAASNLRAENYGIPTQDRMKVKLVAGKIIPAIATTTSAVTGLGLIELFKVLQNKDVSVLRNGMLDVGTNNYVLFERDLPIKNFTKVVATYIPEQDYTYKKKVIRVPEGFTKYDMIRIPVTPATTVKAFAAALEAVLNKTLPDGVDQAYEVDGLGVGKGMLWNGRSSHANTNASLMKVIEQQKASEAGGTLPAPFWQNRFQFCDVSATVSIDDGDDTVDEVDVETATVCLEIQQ
As to the kind of experiment: Leishmania donovani Ubiquitin Activating Enzyme (LdE1). Format: functional. Conditions: 30 µM.

The target in test [3] is T2, Aspartate--tRNA(Asp/Asn) ligase (Mycobacterium tuberculosis (strain ATCC 25618 / H37Rv)) (UniProt P9WFW3). Also: in the data most compounds retested in dose-response had high values.
T2 sequence (whole entry): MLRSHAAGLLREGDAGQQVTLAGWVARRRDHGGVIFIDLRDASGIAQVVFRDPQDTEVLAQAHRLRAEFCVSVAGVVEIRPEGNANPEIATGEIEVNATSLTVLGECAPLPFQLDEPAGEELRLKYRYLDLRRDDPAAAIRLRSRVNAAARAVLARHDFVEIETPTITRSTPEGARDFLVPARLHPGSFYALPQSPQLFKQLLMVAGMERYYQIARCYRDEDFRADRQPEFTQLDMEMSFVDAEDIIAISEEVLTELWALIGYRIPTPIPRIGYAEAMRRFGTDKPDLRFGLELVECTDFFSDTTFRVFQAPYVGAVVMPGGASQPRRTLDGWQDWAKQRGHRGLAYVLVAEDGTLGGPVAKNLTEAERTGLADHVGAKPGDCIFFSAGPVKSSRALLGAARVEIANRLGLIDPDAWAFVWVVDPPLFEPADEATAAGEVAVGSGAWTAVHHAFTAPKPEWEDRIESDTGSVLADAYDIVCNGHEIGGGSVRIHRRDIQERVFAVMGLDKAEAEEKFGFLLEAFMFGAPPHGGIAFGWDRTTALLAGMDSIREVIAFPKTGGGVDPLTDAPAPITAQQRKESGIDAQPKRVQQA
As to the kind of experiment: Assay for Asp RNA synthetase-1 from Mycobacterium tuberculosis. Format: functional. The following applies: 30 µM.

Test [4] deals with AMP-activated protein kinase, AMPK (Homo sapiens) (UniProt P54646+O43741+P54619+Q9UGJ0+Q9Y478+Q13131+Q9UGI9). The experiment in a line: AMP-dependent Kinase enzyme assay. An in vitro enzyme assay that detects ADP turnover that is directly proportional to AMPK activity. This uses naive AMPK that is activated during the assay with MK-8722. Format: functional. Conditions: 30 µM.

Test [5] addresses Sialic acid-binding Ig-like lectin 9 (Homo sapiens) (UniProt Q9Y336). The experiment in a line: Hs-Siglec9 ALPHAscreen SOP 20170721. Conditions: 10 µM. A general note: Alpha assays give light when donor and acceptor beads are brought close together.
Test [6] concerns Trypanosoma cruzi. As to the kind of experiment: Trypanosoma cruzi phosphomannomutase and mannose-1-phosphate guanylyltransferase assay. In kind it is functional. Conditions: 10 µM.
In test [7] the target is T3, Arginase-2, mitochondrial (Homo sapiens) (UniProt P78540).
T3 sequence (whole entry): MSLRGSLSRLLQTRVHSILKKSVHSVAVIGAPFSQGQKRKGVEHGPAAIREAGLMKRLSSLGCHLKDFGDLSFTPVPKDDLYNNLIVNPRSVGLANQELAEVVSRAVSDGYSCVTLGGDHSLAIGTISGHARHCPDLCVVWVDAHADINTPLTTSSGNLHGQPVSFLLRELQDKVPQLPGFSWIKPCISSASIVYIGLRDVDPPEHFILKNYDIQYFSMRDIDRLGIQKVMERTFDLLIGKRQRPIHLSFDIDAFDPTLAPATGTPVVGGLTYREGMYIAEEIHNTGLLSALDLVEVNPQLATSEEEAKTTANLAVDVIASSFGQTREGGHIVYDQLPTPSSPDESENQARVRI
As to the kind of experiment: in vitro enzyme assay to detect the production of urea directly proportional to the activity of Arginase II. Also: in the data most compounds retested in dose-response had high values. Format: functional. Conditions: 33.3 µM.

For test [8], the target named is T4, Proteasome subunit beta (Trypanosoma cruzi) (UniProt O96673).
T4 sequence (whole entry): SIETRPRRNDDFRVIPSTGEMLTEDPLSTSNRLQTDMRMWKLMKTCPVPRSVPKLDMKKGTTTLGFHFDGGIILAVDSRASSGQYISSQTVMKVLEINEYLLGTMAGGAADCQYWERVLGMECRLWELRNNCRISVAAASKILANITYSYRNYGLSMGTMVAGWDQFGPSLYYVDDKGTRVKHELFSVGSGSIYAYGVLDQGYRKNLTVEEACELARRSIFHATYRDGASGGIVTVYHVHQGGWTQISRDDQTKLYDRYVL
The experiment in a line: Trypanosoma cruzi proteasome chymotrypsin-like activity (TcProtChymo) assay. Also: in the data most compounds retested in dose-response had high values. Conditions: 9.37 µM. In kind it is functional.

Test [9] is filed under the species Homo sapiens. The experiment in a line: To identify inhibition of the IFN signalling (Jak-Stat) pathway via expression of an eGFP reporter gene under the control of an IFN-stimulated response element (ISRE) containing MxA promoter. In kind it is functional. The following applies: 30 µM. Background: Reporter assays use an easily measured gene product as a stand-in for the process of interest.

In test [10] the target is Shiga toxin 2 (Escherichia coli O157:H7) (UniProt P09385+P09386). As to the kind of experiment: E. coli 0.157:H7 Shiga Toxin SOP - stx2 screening assay. Format: functional. Conditions: 30 µM.
Test [11] concerns the target T5, Tyrosyl-tRNA synthetase, putative (Trypanosoma cruzi (strain CL Brener)) (UniProt Q4DSP6).
T5 sequence (whole entry): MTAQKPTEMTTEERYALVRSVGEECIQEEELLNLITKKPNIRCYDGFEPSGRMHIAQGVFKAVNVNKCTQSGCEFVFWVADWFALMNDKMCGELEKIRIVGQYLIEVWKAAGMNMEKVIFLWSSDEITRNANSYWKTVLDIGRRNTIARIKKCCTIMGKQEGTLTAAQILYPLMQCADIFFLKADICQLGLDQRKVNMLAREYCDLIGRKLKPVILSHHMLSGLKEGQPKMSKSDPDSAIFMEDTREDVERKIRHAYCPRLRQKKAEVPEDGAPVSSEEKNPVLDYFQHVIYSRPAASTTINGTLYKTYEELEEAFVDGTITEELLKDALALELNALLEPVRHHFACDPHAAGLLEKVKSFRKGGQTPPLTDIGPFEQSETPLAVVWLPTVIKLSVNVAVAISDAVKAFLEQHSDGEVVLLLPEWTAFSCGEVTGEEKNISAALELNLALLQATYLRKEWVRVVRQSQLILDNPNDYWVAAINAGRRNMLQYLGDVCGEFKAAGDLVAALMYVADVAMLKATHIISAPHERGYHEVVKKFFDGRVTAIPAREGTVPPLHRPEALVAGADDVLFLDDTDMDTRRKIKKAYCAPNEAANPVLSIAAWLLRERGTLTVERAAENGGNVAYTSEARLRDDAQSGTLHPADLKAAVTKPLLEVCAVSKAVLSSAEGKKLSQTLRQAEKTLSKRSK
As to the kind of experiment: Trypanosoma cruzi tyrosyl tRNA synthetase (TcYRS) _High Tyrosine SOP. Also: in the data most compounds retested in dose-response had high values. In kind it is functional. Conditions: 30 µM.

Test [12] concerns the target T5, Tyrosyl-tRNA synthetase, putative (Trypanosoma cruzi (strain CL Brener)). The experiment in a line: Trypanosoma cruzi tyrosyl tRNA synthetase (TcYRS) SOP. In kind it is functional. Conditions: 30 µM.
Test [13] addresses Chromo domain-containing protein 1 (Saccharomyces cerevisiae (strain ATCC 204508 / S288c) (Baker's yeast)) (UniProt P32657). The experiment in a line: ScCHD-1 Enzyme Inhibition Assay. Also: in the data most compounds retested in dose-response had high values. Format: functional. Conditions: 30 µM.

In ChEMBL document CHEMBL3988442, “University of Dundee, Small-Polar-MMV Screening Library” (2021) one finds Percent Effect data, which are given here for six compounds.

For part of these data: Entries with a potency or affinity are not part of this list.

Chain of Sialic acid-binding Ig-like lectin 9 (Homo sapiens) (Q9Y336 whole entry): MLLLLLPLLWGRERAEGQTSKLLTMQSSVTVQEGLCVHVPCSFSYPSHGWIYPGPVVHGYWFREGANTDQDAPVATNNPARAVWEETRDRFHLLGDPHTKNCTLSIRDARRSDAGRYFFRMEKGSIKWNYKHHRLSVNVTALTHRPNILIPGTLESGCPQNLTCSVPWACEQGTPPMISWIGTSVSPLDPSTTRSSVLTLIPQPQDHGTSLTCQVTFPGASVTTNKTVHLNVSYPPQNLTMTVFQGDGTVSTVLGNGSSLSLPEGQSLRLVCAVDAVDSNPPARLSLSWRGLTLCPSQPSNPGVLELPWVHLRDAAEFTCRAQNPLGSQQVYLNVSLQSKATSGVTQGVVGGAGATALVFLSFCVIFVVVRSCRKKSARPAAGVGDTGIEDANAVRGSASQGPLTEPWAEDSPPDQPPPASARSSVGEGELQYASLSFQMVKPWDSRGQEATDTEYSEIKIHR
Chain of Chromo domain-containing protein 1 (Saccharomyces cerevisiae (strain ATCC 204508 / S288c) (Baker's yeast)) (P32657 whole entry, the tested form may be a part): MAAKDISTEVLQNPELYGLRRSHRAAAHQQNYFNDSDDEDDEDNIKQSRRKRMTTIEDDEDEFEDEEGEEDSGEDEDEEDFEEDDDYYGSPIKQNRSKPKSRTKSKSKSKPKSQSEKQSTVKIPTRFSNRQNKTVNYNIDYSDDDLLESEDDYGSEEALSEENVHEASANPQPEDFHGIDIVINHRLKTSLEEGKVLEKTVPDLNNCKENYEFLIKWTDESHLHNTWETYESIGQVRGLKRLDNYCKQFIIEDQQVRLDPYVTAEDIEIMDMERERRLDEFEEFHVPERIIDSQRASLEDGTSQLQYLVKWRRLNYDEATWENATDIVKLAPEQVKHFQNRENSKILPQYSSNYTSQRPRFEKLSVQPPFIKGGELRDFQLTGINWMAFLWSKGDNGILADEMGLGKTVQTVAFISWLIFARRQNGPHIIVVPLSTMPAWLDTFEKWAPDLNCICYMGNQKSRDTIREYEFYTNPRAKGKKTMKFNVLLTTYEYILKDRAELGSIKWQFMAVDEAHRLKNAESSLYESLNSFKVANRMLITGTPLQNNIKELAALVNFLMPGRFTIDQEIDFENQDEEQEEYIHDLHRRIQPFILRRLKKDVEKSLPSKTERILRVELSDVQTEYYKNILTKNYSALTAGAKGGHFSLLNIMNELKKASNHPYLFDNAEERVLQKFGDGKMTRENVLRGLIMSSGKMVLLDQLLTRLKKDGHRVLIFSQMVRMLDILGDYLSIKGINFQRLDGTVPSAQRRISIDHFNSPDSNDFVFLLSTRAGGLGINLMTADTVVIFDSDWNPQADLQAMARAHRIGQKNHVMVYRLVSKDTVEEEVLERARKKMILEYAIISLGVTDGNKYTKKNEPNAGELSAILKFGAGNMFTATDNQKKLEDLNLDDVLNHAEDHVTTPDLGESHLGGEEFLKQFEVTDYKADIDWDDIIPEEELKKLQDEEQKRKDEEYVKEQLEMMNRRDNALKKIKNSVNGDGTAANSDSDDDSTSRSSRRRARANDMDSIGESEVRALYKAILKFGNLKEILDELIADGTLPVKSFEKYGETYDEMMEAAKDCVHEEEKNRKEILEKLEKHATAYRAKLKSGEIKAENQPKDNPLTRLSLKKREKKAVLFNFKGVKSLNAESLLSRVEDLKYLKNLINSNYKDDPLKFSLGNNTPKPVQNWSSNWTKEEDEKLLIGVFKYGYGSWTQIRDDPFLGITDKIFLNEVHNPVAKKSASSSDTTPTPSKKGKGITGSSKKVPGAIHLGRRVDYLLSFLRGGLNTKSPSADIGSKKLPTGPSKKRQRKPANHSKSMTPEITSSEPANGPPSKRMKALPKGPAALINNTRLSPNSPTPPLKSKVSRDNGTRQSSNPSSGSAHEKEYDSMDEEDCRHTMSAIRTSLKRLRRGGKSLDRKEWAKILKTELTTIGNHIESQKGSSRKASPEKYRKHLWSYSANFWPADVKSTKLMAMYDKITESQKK
Chain of Protein translocase subunit SecA (Escherichia coli (strain K12)) (P10408 whole entry): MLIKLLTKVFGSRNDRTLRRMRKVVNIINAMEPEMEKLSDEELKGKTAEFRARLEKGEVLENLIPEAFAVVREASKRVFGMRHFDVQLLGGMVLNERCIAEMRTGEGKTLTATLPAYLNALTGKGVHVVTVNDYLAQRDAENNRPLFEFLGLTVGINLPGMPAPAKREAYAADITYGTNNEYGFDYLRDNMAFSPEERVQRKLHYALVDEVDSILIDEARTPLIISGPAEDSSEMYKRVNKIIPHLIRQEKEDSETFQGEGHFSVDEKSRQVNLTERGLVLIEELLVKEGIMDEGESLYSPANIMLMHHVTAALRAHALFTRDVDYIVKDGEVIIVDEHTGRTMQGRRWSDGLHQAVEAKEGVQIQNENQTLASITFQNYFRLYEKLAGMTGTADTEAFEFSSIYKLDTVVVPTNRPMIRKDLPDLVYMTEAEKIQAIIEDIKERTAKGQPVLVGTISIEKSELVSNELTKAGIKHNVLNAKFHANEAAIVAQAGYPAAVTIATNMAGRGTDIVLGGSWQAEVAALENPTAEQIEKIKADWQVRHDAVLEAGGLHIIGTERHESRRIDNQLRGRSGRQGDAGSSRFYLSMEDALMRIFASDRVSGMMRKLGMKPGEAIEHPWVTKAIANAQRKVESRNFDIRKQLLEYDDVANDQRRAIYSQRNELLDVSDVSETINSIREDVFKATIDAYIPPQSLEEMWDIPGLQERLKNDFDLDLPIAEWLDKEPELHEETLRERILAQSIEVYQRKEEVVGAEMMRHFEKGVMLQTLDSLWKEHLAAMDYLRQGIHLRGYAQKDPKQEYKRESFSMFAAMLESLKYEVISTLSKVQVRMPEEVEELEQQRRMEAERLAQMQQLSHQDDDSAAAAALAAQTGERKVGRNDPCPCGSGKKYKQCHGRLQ

Consider `CCN(Cc1cccnc1)CC1CCCO1` (stereo not drawn), for which the Percent Effect in test [1] was -3.64%; in [2] it was 0%; in test [3], 6.87%; in test [4], -3.71%; in [5] it was -1.05%; in test [6], -5.88%. The Percent Effect in [7] is -6.82%; in test [8], 1.77%; in test [9], 3.09%; in [10] it was -16.3%; in test [11], 2.15%; in test [12] it was 2.5%. Moreover, the Percent Effect in test [13] is -3.4%.

Consider `O=C(COc1ccccc1)N1C[C@@H](O)[C@H](N2CCCC2)C1`, for which the Percent Effect is 0.635% in test [1]; 9.46% in test [2]; -7.13% in test [3]; 3.56% in [4]; -3.46% in test [5]; 3.36% in test [6]. In addition, the Percent Effect in test [7] is -6.26%; in [8] it was 10.8%; in [9] it was 1.48%; in test [10], -14.2%; in test [11], -1.07%; in test [12], 3.9%. The Percent Effect in [13] was -22%.

As for `c1cnc(N2CCCC3(CCN(Cc4ccncc4)C3)C2)nc1` (stereo not drawn), the Percent Effect is -2.54% in test [1]; 8.11% in test [2]; 4.42% in test [3]; 2.74% in test [4]; -7% in test [5]; -1.66% in [6]. The Percent Effect in test [7] is -6.69%; in test [8], 24.7%; in test [9], -1.82%; in [10], 1.1%; in test [11] it was 1.08%; in test [12], 15.4%. Moreover, the Percent Effect in test [13] is -3.48%.

For the compound `CC(c1ccc(F)cc1)N1CCN(Cc2ccc(C#N)cc2)CC1` (stereo not drawn), the Percent Effect in [1] is -5.23%; in [2] it was 13.5%; in [3], -0.88%; in test [4] it was -5.75%; in test [5], 2.94%; in test [6], -4.81%. Further, the Percent Effect in test [7] was -0.401%; in test [8], 7.57%; in test [9], 18.8%; in [10] it was 24.7%; in test [11], 4.43%; in [12], 13.6%. The Percent Effect in test [13] is -5.01%.

For `Cc1cccc(CO[C@@H]2CC[C@H]3[C@H]2OCCN3Cc2ccsc2)n1`, the Percent Effect in [1] was -6.22%; in test [2] it was 21.3%; in [3], 0.204%; in [4], -3.76%; in [5], 1.99%; in [6], 4.44%. The Percent Effect in test [7] was -38.9%; in test [8], 13.3%; in test [9], 20.3%; in test [10], -20.4%; in test [11], 3.12%; in test [12], 15%. For the same compound, in [13], the Percent Effect was -6.6%.

On to `Cc1cc(N2CCN3CCCCC3C2)n2nc(C)c(C)c2n1` (stereo not drawn), for which the Percent Effect in [1] is -1.84%; in test [2] it was 6.94%; in test [3], -12.4%; in test [4], -4.39%; in test [5] it was -5.54%; in test [6], -2.43%. The Percent Effect was -0.442% in test [7]; 14.7% in test [8]; -15.5% in test [9]; 4.77% in [10]; 4.21% in test [11]; 10.3% in test [12]. In addition, the Percent Effect in test [13] is -3.52%.
